# Test results reported in PubChem BioAssay AID493197 (Broad Institute, 2011).
# Results with a measured potency or affinity are listed apart. Inconclusive results are not listed. Unmarked numbers belong to inactive results. No rule for the calls is given here.
# Assay: anti-trypanosomal activity in host cells – cell-based, plate reader, dry powder, set 3, dose response (AID 493197)
# Conditions: intracellular Trypanosoma cruzi in host cells; series mostly up to 19.5 µM; activity change, negative = inhibition: at the top concentration
row,Structure (SMILES),"activity change, negative = inhibition [%]"
1,COc1ccc(CN2CCC(C(=O)NC3CCCC3)CC2)cc1OC,-40.9
2,COc1ccc(CCNC(=O)C2CCCCC2)cc1OC,-18
3,CCCNC(=O)C1(C)CCCN(C(=O)Cc2ccc(OC)c(OC)c2)C1 (configuration not stated),24.1
4,COc1ccc(CCN2CC(C(=O)NCc3ccc(F)cc3)CC2=O)cc1OC (configuration not stated),-13.9
5,CCNC(=O)C1CCCN(C(=O)c2cc(OC)c(OC)c(OC)c2)CC1 (configuration not stated),-5.26
6,COCCNC(=O)C1(C)CCCN(C(=O)c2ccc(OC)c(OC)c2)C1 (configuration not stated),-1.31
7,COc1cc2c(cc1OC)C(C)N(CCC(N)=O)CC2 (configuration not stated),-16.1
8,CCCNC(=O)C1(C)CCN(C(=O)Cc2ccc(OC)c(OC)c2)C1 (configuration not stated),-38.6
9,CCNC(=O)C1(C)CCN(C(=O)c2ccc(OC)c(OC)c2)C1 (configuration not stated),-4.33
10,COCCNC(=O)C1(C)CCCN(C(=O)c2cc(OC)c(OC)c(OC)c2)C1 (configuration not stated),14.9
11,CCNC(=O)C1(C)CCCN(C(=O)Cc2ccc(OC)c(OC)c2)C1 (configuration not stated),19.3
12,CCCNC(=O)C1(C)CCCN(C(=O)c2ccc(OC(F)F)cc2)C1 (configuration not stated),1.44
